Test results as given in PubChem BioAssay (EPA / NIEHS).
Inconclusive results are not listed. The source made the active and inactive calls. The calls were made as follows, unless noted: active = hit-call score of the fitted dose curve at least 0.9, where 1 is the maximum; inconclusive = response in the unintended direction; inactive = score below 0.9.

Experiments:
[1] = ATG_VDRE_CIS: Attagene CIS-FACTORIAL HepG2 Assay for human Vitamin D Receptor Element (VDRE) (AID 2282968; active = hit-call score of the fitted dose curve at least 0.9, where 1 is the maximum; inactive = score below 0.9); settings: HepG2 VDRE cis-reporter transcription, actives raise or lower the signal
Outline: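 Measures endogenous factor activity through cis-element-driven reporter transcripts in transiently transfected HepG2. Cells are treated 24 h; reporter mRNA is quantified by RT-PCR and capillary electrophoresis; fitting is bidirectional.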

[2] = target: Nuclear receptor subfamily 1 group I member 3 (Homo sapiens) (UniProt Q14994); assay: ATG_CAR_TRANS: Attagene TRANS-FACTORIAL HepG2 Assay for human Constitutive Androstane Receptor (CAR) (AID 2282969); settings: HepG2 Attagene TRANS-FACTORIAL CAR reporter;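 also: activators raise reporter mRNA above DMSO so AC50 marks induction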
Chain of Nuclear receptor subfamily 1 group I member 3 (Homo sapiens) (Q14994 whole entry, looked up, the tested form may be a part): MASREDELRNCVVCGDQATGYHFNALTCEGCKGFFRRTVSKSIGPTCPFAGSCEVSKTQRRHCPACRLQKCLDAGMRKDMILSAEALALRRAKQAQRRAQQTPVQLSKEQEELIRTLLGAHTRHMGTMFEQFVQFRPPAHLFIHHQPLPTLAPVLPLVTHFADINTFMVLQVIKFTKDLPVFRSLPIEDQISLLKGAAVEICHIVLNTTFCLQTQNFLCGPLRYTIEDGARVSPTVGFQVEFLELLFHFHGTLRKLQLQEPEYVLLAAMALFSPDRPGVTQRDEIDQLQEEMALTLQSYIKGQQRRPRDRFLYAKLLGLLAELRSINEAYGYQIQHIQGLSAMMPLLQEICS
Outline: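 Signal is reporter mRNA induction relative to DMSO, measured 24 h after dosing by RT-PCR with fluorescent primer extension and capillary electrophoresis. Human HepG2 liver cells carried transiently transfected chimeric NR-Gal4/GAL4-UAS reporter constructs.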

[3] = ATG_M_19_TRANS: Attagene TRANS-FACTORIAL HepG2 Assay for M19 Transcription Factor (Internal Marker) (AID 2282974); settings: HepG2 Attagene TRANS-FACTORIAL M19 internal marker reporter
Outline: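 Measured here: internal-marker reporter transcript from HepG2 cells transfected with MRTUs, harvested at 24 h. cDNA PCR products were 6-FAM labelled by primer extension, cut with HpaI for 2 h at 37 C, and resolved by CE.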

[4] = target: Oxysterols receptor LXR-alpha (Homo sapiens) (UniProt Q13133); assay: ATG_LXRa_TRANS: Attagene TRANS-FACTORIAL HepG2 Assay for human Liver X Receptor alpha (LXRa) (AID 2282980); settings: HepG2 Attagene TRANS reporter, LXRa transactivation
Chain of Oxysterols receptor LXR-alpha (Homo sapiens) (Q13133 whole entry, looked up): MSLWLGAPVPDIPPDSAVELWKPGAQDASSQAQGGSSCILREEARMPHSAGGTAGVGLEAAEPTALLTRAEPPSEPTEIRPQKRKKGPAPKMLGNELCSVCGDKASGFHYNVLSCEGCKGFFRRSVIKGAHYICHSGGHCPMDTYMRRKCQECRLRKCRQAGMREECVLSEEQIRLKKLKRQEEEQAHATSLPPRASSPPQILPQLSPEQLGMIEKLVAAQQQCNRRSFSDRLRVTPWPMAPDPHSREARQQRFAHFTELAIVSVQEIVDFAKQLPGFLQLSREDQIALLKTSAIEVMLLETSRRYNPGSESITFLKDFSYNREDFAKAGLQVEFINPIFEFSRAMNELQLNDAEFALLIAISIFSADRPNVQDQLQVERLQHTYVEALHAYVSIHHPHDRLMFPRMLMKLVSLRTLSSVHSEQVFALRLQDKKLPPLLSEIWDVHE
Outline: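 Transient HepG2 transfectants, 24 h dosing, RT-PCR/CE mRNA reporter quantitation; gain-of-signal vs DMSO.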

[5] = target: Oxysterols receptor LXR-beta (Homo sapiens) (UniProt P55055); assay: ATG_LXRb_TRANS: Attagene TRANS-FACTORIAL HepG2 Assay for human Liver X Receptor beta (LXRb) (AID 2282981); settings: HepG2 Attagene TRANS GAL4-LXRb reporter, mRNA
Chain of Oxysterols receptor LXR-beta (Homo sapiens) (P55055 whole entry, looked up, the tested form may be a part): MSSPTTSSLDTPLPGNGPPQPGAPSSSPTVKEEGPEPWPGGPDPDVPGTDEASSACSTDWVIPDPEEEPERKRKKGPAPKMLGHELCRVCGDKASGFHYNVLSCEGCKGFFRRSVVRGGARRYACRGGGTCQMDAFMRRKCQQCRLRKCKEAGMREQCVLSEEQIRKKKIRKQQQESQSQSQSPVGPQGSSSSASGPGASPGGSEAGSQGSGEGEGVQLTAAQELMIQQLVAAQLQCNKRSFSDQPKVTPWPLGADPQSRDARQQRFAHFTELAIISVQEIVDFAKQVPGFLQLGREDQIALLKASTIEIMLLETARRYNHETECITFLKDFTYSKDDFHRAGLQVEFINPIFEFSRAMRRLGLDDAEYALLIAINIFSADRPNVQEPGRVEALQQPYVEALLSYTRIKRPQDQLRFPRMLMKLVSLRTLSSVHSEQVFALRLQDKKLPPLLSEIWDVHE
Outline: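 After 24 h of chemical treatment, transfected HepG2 cells yield total RNA; reporter cDNA is PCR-amplified, FAM-labelled, HpaI-cut and run on capillary electrophoresis. Signal reflects chimeric LXRb-Gal4 activity on GAL4-UAS reporters.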

[6] = target: Nuclear receptor subfamily 4 group A member 2 (Homo sapiens) (UniProt P43354); assay: ATG_NURR1_TRANS: Attagene TRANS-FACTORIAL HepG2 Assay for human Nuclear Receptor Related Protein 1 (NURR1) (AID 2282985); settings: HepG2 Attagene TRANS reporter, mRNA readout
Chain of Nuclear receptor subfamily 4 group A member 2 (Homo sapiens) (P43354 whole entry, looked up, the tested form may be a part): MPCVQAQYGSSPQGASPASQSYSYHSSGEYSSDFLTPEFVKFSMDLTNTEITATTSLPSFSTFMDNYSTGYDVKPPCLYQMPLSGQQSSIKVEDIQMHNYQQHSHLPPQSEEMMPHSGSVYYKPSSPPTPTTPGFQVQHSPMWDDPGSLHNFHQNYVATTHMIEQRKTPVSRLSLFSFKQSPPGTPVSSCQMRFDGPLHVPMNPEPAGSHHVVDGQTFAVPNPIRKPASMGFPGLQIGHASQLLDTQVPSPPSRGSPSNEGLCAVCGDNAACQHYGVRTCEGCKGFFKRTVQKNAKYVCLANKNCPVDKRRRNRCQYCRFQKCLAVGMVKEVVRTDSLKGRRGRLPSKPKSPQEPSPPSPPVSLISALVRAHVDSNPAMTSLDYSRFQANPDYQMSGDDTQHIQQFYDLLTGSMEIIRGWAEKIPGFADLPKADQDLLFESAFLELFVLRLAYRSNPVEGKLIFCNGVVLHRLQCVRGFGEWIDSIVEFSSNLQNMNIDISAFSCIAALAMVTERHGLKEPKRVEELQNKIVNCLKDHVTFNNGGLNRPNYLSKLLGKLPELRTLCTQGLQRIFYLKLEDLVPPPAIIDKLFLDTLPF
Outline: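 Measures transcriptional activation by an exogenous NR-Gal4 chimera in transfected HepG2 liver cells. After 24 h, reporter RNA is reverse-transcribed, amplified and resolved by capillary electrophoresis; DMSO defines baseline.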

[7] = target: human Peroxisome Proliferator-activated Receptor delta (PPARd), PPARD (gene 5467) (UniProt Q03181); assay: ATG_PPARd_TRANS: Attagene TRANS-FACTORIAL HepG2 Assay for human Peroxisome Proliferator-activated Receptor delta (PPARd) (AID 2283002)
Chain of human Peroxisome Proliferator-activated Receptor delta (PPARd), PPARD (gene 5467) (Q03181 whole entry, looked up, the tested form may be a part): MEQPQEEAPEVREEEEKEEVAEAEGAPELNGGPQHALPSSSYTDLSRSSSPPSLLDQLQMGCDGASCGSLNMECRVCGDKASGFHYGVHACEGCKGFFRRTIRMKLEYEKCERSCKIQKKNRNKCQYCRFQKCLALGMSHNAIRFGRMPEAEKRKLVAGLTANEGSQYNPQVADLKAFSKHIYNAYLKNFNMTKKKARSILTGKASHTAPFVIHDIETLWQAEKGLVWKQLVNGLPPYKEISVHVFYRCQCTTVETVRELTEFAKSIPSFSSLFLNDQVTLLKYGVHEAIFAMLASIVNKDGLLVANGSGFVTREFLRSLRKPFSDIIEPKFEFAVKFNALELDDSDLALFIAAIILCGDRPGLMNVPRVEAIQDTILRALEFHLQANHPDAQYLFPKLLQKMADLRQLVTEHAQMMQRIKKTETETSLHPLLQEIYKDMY
Outline: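 Read-out is induced reporter mRNA, quantified by RT-PCR with fluorescent labelling and capillary electrophoresis after 24 h dosing. Cells are HepG2 transiently carrying multiple GAL4-UAS reporter units driven by exogenous NR-GAL4 chimeras; DMSO serves as baseline.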

[8] = target: human Thyroid Receptor alpha (THRa1), THRA (gene 7067) (UniProt P10827); assay: ATG_THRa1_TRANS: Attagene TRANS-FACTORIAL HepG2 Assay for human Thyroid Receptor alpha (THRa1) (AID 2283014)
Outline: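 First, HepG2 cells receive multiple GAL4-UAS reporter units and the chimeric receptor. They are then dosed for 24 h, after which RNA is reverse-transcribed, amplified, labelled, HpaI-cut and sized by capillary electrophoresis; gain relative to DMSO is scored.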

[9] = TOX21_p53_BLA_p4_viability: Viability Assessment in the Tox21 HCT-116 p53 Agonism Beta-lactamase Assay, Phase 4 (AID 2283597);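 also: hits lower the luminescence signal meaning cytotoxicity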
Outline: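 Viability is taken as cellular ATP: after 16 h compound exposure of HCT116 cells and a 2 h room-temperature CCF4-AM substrate step, CellTiter-Glo reagent is added and luminescence is measured 30 min later.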

[10] = ATG_GAL4_TRANS: Attagene TRANS-FACTORIAL HepG2 Assay for GAL4 (Internal Marker) (AID 2282976); settings: HepG2 Attagene TRANS GAL4 internal marker reporter
Outline: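 Fluorescence from capillary electrophoresis of labelled RT-PCR products quantifies reporter mRNA induction after 24 h dosing of HepG2 cells carrying transfected GAL4-UAS reporter transcription units. Vehicle DMSO serves as baseline.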

[11] = target: Peroxisome proliferator-activated receptor gamma (Homo sapiens) (UniProt P37231); assay: ATG_PPARg_TRANS: Attagene TRANS-FACTORIAL HepG2 Assay for human Peroxisome Proliferator-activated Receptor-gamma (PPARg) (AID 2283007)
Chain of Peroxisome proliferator-activated receptor gamma (Homo sapiens) (P37231 whole entry, looked up): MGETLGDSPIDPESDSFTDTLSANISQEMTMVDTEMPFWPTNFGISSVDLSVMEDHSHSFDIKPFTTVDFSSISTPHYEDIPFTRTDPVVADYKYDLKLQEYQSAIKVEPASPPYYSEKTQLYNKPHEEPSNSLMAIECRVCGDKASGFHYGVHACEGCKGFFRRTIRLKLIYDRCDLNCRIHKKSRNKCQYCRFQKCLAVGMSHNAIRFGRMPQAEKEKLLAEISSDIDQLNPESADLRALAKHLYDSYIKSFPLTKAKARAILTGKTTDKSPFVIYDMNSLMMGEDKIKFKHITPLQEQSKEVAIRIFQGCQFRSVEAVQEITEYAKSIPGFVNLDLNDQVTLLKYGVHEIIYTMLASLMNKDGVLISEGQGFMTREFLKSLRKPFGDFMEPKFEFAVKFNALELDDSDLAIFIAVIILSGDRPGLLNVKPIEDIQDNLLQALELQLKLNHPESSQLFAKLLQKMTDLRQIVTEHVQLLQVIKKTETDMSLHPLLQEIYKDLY
Outline: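 Multiplexed reporter transcription units in HepG2, 24 h dosing, reporter transcripts quantified by fluorescent RT-PCR and capillary electrophoresis. Increase over DMSO scored.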

[12] = target: human Vitamin D Receptor (VDR), VDR (gene 7421) (UniProt P11473); assay: ATG_VDR_TRANS: Attagene TRANS-FACTORIAL HepG2 Assay for human Vitamin D Receptor (VDR) (AID 2283022)
Chain of human Vitamin D Receptor (VDR), VDR (gene 7421) (P11473 whole entry, looked up, the tested form may be a part): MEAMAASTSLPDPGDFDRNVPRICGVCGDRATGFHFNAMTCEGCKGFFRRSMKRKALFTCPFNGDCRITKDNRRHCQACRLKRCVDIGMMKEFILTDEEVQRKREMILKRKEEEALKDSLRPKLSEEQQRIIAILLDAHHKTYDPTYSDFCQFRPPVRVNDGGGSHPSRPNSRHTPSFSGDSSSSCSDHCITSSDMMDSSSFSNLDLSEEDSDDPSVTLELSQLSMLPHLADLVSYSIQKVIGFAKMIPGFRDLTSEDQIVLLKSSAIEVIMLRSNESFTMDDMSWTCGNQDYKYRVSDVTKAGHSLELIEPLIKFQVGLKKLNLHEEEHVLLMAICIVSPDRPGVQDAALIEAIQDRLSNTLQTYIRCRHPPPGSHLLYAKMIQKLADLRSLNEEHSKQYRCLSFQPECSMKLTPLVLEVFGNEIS
Outline: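 Fluorescence of labelled reporter cDNA fragments, resolved by capillary electrophoresis, gives mRNA induction after 24 h treatment of HepG2 cells carrying transfected Gal4-fusion reporter units. Activity is fitted in the positive direction with DMSO as baseline.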

[13] = target: human RAR-related Orphan Receptor gamma (RORg), RORC (gene 6097) (UniProt P51449); assay: ATG_RORg_TRANS: Attagene TRANS-FACTORIAL HepG2 Assay for human RAR-related Orphan Receptor gamma (RORg) (AID 2283011)
Chain of human RAR-related Orphan Receptor gamma (RORg), RORC (gene 6097) (P51449 whole entry, looked up, the tested form may be a part): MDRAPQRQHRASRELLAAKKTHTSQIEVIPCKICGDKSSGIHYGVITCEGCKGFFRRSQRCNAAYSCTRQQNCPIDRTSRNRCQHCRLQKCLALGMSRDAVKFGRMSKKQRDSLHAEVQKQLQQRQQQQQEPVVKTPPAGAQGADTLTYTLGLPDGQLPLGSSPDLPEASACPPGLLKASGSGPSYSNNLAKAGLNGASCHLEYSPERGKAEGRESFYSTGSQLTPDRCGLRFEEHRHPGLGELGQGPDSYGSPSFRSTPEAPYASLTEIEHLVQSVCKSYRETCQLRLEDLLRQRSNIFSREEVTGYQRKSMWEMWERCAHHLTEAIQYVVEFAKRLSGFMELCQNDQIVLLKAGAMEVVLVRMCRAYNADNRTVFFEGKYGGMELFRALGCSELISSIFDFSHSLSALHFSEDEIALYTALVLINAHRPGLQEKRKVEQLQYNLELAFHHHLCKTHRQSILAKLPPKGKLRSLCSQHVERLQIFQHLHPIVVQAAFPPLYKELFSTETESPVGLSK
Outline: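 Activity is scored as increase in GAL4-UAS reporter mRNA over DMSO, detected by fluorescent RT-PCR and capillary electrophoresis in HepG2 cells transiently expressing a RORg-Gal4 chimera, 24 h after dosing.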

[14] = CCTE_Harrill_HTTr_Viability_MCF7: CCTE's 6-hour Cell Viability Assessment for the High-Throughput Transcriptomics (HTTr) Platform, in MCF-7 cells cultured in DMEM + 10% fetal bovine serum, Harrill Lab (AID 2284010; active = hit-call score of the fitted dose curve at least 0.9, where 1 is the maximum; inactive = score below 0.9)
Outline: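 Eight-point concentration series, six-hour exposure. Propidium iodide exclusion imaged to assess membrane integrity as a cytotoxicity readout; bidirectional fitting was done with DMSO as negative control and activity baseline.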

[15] = CCTE_Harrill_HTTr_Apoptosis_MCF7: CCTE's 6-hour Apoptosis Assessment for the High-Throughput Transcriptomics (HTTr) Platform, in MCF-7 cells cultured in DMEM + 10% fetal bovine serum, Harrill Lab (AID 2284011; active = hit-call score of the fitted dose curve at least 0.9, where 1 is the maximum; inactive = score below 0.9)
Outline: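 Cells are dosed with test chemicals at eight concentrations and imaged 6 hours later for caspase-3/7 activity using a green fluorogenic detection reagent. Activity is fitted in both directions against DMSO controls.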

[16] = target: Bile acid receptor (Homo sapiens) (UniProt Q96RI1); assay: ATG_FXR_TRANS: Attagene TRANS-FACTORIAL HepG2 Assay for Farnesoid X Receptor (FXR) (AID 2282979); settings: HepG2 Attagene TRANS FXR-GAL4 reporter transcription;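 also: hits raise reporter mRNA above DMSO so AC50 marks FXR activation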
Chain of Bile acid receptor (Homo sapiens) (Q96RI1 whole entry, looked up, the tested form may be a part): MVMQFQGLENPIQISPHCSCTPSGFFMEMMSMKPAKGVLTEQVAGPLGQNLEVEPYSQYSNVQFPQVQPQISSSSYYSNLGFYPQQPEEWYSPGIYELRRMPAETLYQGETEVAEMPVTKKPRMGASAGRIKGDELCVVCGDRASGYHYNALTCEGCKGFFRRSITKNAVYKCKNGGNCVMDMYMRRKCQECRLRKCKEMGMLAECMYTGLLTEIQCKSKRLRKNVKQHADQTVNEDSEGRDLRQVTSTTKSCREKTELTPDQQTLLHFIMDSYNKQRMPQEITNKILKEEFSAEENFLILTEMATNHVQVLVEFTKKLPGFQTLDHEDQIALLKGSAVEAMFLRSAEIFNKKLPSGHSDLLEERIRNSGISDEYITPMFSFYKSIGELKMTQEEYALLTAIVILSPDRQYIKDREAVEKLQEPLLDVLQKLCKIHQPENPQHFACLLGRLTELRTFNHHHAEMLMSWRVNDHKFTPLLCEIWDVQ
Outline: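 Chimeric FXR-GAL4 activity in transiently transfected human HepG2 liver cells is scored as induction of reporter mRNA after 24 h of dosing. Detection uses RT-PCR with fluorescent labelling and capillary electrophoresis, with DMSO serving as baseline.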

[17] = ATG_NF_kB_CIS: Attagene CIS-FACTORIAL HepG2 Assay for human Nuclear Factor Kappa B (NF-kB) (AID 2282991; active = hit-call score of the fitted dose curve at least 0.9, where 1 is the maximum; inactive = score below 0.9); settings: HepG2 Attagene cis-factorial NF-kB reporter mRNA; actives raise or lower the signal
Outline: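 HepG2, transient multi-reporter transfection, cis promoter elements (endogenous TFs). 24 h exposure. Total RNA → RT → PCR → 6-FAM label → HpaI → CE. Gain/loss vs DMSO.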

[18] = target: human RAR-related Orphan Receptor beta (RORb), RORB (gene 6096) (UniProt Q92753); assay: ATG_RORb_TRANS: Attagene TRANS-FACTORIAL HepG2 Assay for human RAR-related Orphan Receptor beta (RORb) (AID 2283010)
Chain of human RAR-related Orphan Receptor beta (RORb), RORB (gene 6096) (Q92753 whole entry, looked up, the tested form may be a part): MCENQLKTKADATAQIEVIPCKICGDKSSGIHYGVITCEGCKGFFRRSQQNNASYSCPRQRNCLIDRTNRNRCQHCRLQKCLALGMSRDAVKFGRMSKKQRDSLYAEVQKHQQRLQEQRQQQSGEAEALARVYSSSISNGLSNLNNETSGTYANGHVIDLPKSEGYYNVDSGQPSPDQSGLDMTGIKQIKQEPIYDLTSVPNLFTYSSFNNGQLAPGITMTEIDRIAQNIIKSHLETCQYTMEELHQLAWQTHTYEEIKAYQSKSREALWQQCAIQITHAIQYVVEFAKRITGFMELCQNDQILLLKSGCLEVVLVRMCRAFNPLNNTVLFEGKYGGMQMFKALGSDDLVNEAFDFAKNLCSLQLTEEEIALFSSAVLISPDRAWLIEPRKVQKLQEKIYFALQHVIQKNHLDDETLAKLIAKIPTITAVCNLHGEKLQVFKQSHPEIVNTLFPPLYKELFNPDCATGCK
Outline: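 Multiplexed transcription-factor reporter assay: HepG2 cells transiently carrying NR-Gal4/GAL4-UAS constructs, 24 h treatment, mRNA quantified by RT-PCR plus capillary electrophoresis fluorescence; activity scored as induction over DMSO.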

[19] = target: Glucocorticoid receptor (Homo sapiens) (UniProt P04150); assay: ATG_GR_TRANS: Attagene TRANS-FACTORIAL HepG2 Assay for human Glucocorticoid Receptor (GR) (AID 2282978); settings: HepG2 Attagene TRANS GR reporter, mRNA transcription;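 also: activators score as hits since higher reporter transcript over DMSO is fitted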
Outline: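 Measurement of GAL4-UAS-driven reporter mRNA in human HepG2 liver cells 24 h post-dosing, using RT-PCR with fluorescent labelling and capillary electrophoresis; the transfected constructs report exogenous NR-GAL4 chimera activity, fitted upward against DMSO.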

[20] = ATG_M_06_TRANS: Attagene TRANS-FACTORIAL HepG2 Assay for M06 Transcription Factor (Internal Marker) (AID 2282983); settings: HepG2 Attagene TRANS M06 internal marker reporter;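 also: reporter transcript level by RT-PCR then capillary electrophoresis fluorescence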
Outline: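 Human liver HepG2 cells bearing transiently transfected chimeric NR-GAL4 reporter units were treated with chemicals for 24 h. Total RNA was reverse-transcribed, reporter sequences amplified and labelled, then quantified by capillary electrophoresis. Activity was fitted upward relative to DMSO.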

Measured: AC50

Cc1ccccc1S(N)(=O)=O
active: [1] 26.5 µM
inactive: [2] | [3] | [4] | [5] | [6] | [7] | [8] | [9]

OCCN(CCO)c1cccc(Cl)c1
inactive: [1] | [2] | [10] | [11] | [12]

Brc1ccc(Oc2ccc(Br)cc2)cc1
not listed: [5] | [10] | [11] | [16] | [17] | [18] | [19] | [20]
inactive: all other assays above

CC(C)CC(=O)CC(C)CC(C)C (centres undefined)
inactive: [2] | [3] | [10] | [16] | [5] | [6] | [17] | [11] | [18] | [13] | [9]

COC(=O)CCSCCC(=O)OC
inactive: [3] | [19] | [16] | [5] | [8]

Oc1ccc(Oc2ccccc2)cc1
inactive: [16] | [4] | [20] | [17] | [7] | [8] | [12] | [9]
active: [11] 28 µM

CCO[Si](CCCN)(OCC)OCC
not listed: [1] | [2] | [8] | [11] | [12] | [13] | [14] | [15]
inactive: all other assays above

CCCCCCCC#N
inactive: [1] | [3] | [10] | [19] | [4] | [5] | [6] | [17] | [8]

Nc1nnc(-c2ccc([N+](=O)[O-])o2)o1
inactive: [1] | [3] | [5] | [6] | [7] | [11] | [9]

Cc1cccnc1
inactive: [2] | [3] | [10] | [4] | [5] | [17] | [11] | [18] | [8] | [14] | [15]

NC(N)=Nc1nc(CSCCC(N)=NS(N)(=O)=O)cs1
inactive: [10] | [19] | [16] | [5] | [20] | [8] | [9] | [14] | [15]

CN1CCCC1
inactive: [1] | [2] | [10] | [16] | [4] | [5] | [6] | [17] | [13] | [8]

[O-][n+]1ccc(Cl)cc1
inactive: [1] | [10] | [19] | [16] | [5] | [17] | [7] | [18] | [13] | [12]
